Records with an inconclusive call do not appear. Active and inactive are the calls of the source. The call rests on the fitted dose curve; in most records, active means well fitted cell-killing curve with a large enough effect; inconclusive means small, poorly fitted or top-dose-only effect, or effect the other way; inactive means no such curve, though single readings can be large or run the other way.
assay: Quantitative High-Throughput drug screen in 47 multiple myeloma cell lines against the NCATS MIPE library collection: OCIMY7_PLB cell viability assay (AID 1918987); details: OCI-MY7 myeloma viability, CellTiter-Glo ATP, 48 h; viability (% of DMSO): at 45.8 µM (top of the series); further: nearly all actives have a fitted effect of over 65% in size
Description: PI: Beverly A. Mock Ph.D.
Laboratory of Cancer Biology and Genetics,
Center for Cancer Research, National Cancer Institute,
National Institute of Health, Bethesda, Maryland
Drug resistance and disease progression are common in multiple myeloma (MM) patients, underscoring the need for new therapeutic combinations. […] We hypothesized that effective combinations would reduce MYC expression and enhance p16 activity. […] These preclinical data identify potentially useful drug combinations for evaluation in drug-resistant MM and reveal potential mechanisms of combined drug sensitivity.
Described herein is the primary MIPE qHTS used to cherrypick compounds. Validated compounds were then further tested for potential synergistic activiy.
[1] Peat TJ, Gaikwad SM, Dubois W, Gyabaah-Kessie N, Zhang S, Gorjifard S, Phyo Z, Andres M, Hughitt VK, Simpson RM, Miller MA, Girvin AT, Taylor A, Williams D, D'Antonio N, Zhang Y, Rajagopalan A, Flietner E, Wilson K, Zhang X, Shinn P, Klumpp-Thomas C, McKnight C, Itkin Z, Chen L, Kazandijian D, Zhang J, Michalowski AM, Simmons JK, Keats J, Thomas CJ, Mock BA. Drug combinations identified by high-throughput screening promote cell cycle transition and upregulate Smad pathways in myeloma. Cancer Lett. 2023 Aug 1;568:216284. doi: 10.1016/j.canlet.2023.216284. Epub 2023 Jun 24. PMID: 37356470; PMCID: PMC10408729.
SEQUENCE No. (e.g., 1, 2, 3, etc.); […] (e.g., Cells, Incubation, Reagent, etc.); VALUE and DESCRIPTION.
1; Cells; 5 uL; white, solid bottom 1536-well Greiner assay plate.
2; Compounds; 23 nL; Kalypsis pin tool (Wako USA) equipped with a 1536-well pin head to transfer to the assay plates.
3; Incubation; 48 hours; 37C incubation.
4; Reagent;5uL; CellTiter Glo (Promega).
5; Detector; 425V; Luminescence; Viewlux PerkinElmer.
NOTES (numbers refer to Sequence numbers above)
1. The cell-based screening methods employed in this study were like those previously published. Briefly, the corresponding myeloma cell lines were screened in 1,536-well plates with 500 cells, 5-uL per well for inhibition of cell viability (assessed by measuring ATP levels with CellTiterGlo).
2. NCATS MIPE 4.0 library of approved and investigational drugs were added using the Kalypsis pin tool. Wells treated with DMSO only for 100% viability and media only for 0% viability were used as controls.
3. The assay plates were covered and incubated for 48 hours in a 37C, 5% CO2 incubator with controlled humidity.
4. After 48 hours, CellTilter-GloTM luminescent substrate mix (Promega) reagent was added to the assay plate and plates we incubated for 5 min at room temperature.
5. Signal was measured as median relative luminescence units on a ViewLux (PerkinElmer) multiplate reader.
[1] Heske CM, Davis MI, Baumgart JT, Wilson K, Gormally MV, Chen L, Zhang X, Ceribelli M, Duveau DY, Guha R, Ferrer M, Arnaldez FI, Ji J, Tran HL, Zhang Y, Mendoza A, Helman LJ, Thomas CJ. Matrix Screen Identifies Synergistic Combination of PARP Inhibitors and Nicotinamide Phosphoribosyltransferase (NAMPT) Inhibitors in Ewing Sarcoma. Clin Cancer Res. 2017 Dec 1;23(23):7301-7311. doi: 10.1158/1078-0432.CCR-17-1121. Epub 2017 Sep 12. PMID: 28899971; PMCID: PMC6636827.
Potency means the concentration at half of the fitted maximal effect.

Structure (SMILES)	Potency	viability (% of DMSO)
CC(C)c1c(C(=O)Nc2ccccc2)c(-c2ccccc2)c(-c2ccc(F)cc2)n1CC[C@H](O)C[C@@H](O)CC(=O)O	4.69 µM (active)	
COc1c(C)c2c(c(O)c1CC=C(C)CCC(=O)O)C(=O)OC2	4.69 µM (active)	
N#CC(c1ccnc(NCCc2cccnc2)n1)c1nc2ccccc2s1 (stereo not given)	2.96 µM (active)	
Cc1ccc(NC(=O)Nc2cc(C(F)(F)F)ccc2F)cc1Nc1ccc2c(c1)NC(=O)C2=Cc1ccc[nH]1	2.96 µM (active)	
C[C@H](c1ccc(F)cc1CCCC(=O)O)N(c1cc(F)ccc1F)S(=O)(=O)c1ccc(Cl)cc1	13.2 µM (active)	
O=S(=O)(NCCNCC=Cc1ccc(Br)cc1)c1cccc2cnccc12	23.5 µM (active)	
COc1cc([C@H]2Oc3cc([C@H]4Oc5cc(O)cc(O)c5C(=O)[C@H]4O)ccc3O[C@H]2CO)ccc1O	8.33 µM (active)	
CC(=O)OCC(=O)[C@@]12OC(C)(C)O[C@H]1C[C@H]1[C@@H]3C[C@H](F)C4=CC(=O)C=C[C@]4(C)[C@@]3(F)[C@@H](O)C[C@@]12C	inactive	
Cc1cccc(Nc2nc(N[C@@H]3CCCC[C@H]3N)ncc2C(N)=O)c1	6.62 µM (active)	
N#CC(c1ccc(Cl)cc1)c1c(Cl)cc(-n2ncc(=O)[nH]c2=O)cc1Cl (stereo not given)	4.69 µM (active)	
Cc1ccc(S(=O)(=O)Nc2nc3ccccc3nc2Nc2ccc3nsnc3c2)cc1	1.44 µM (active)	
COc1nccc(-c2c(-c3ccc(F)cc3)ncn2C2CCC(O)CC2)n1 (stereo not given)	inactive	
O=[N+]([O-])c1ccc(Nc2ccccc2-c2ccccc2)c2nonc12	18.7 µM (active)	
O[C@@H](COc1cccc2ncccc12)CN1CCN(C2c3ccccc3[C@@H]3[C@H](c4ccccc42)C3(F)F)CC1 (stereo not given in full)	7.43 µM (active)	
C[C@@H](N)c1ccc(C(=O)Nc2ccnc3[nH]ccc23)cc1	14.8 µM (active)	
NS(=O)(=O)c1cc(Cl)c(Cl)c(S(N)(=O)=O)c1	inactive	
Nc1ncnc2c1ncn2[C@@H]1O[C@H](CO)[C@@H](O)[C@@H]1O		126% (active)
Cc1ccc(NC(=O)c2cccc(N(C)C)c2)cc1NC(=O)c1ccc(O)cc1	0.059 µM (active)	
CCOC(=O)N1c2ccc(C(F)(F)F)cc2[C@@H](N(Cc2cc(C(F)(F)F)cc(C(F)(F)F)c2)C(=O)OC)C[C@H]1CC	inactive	
CNC(=O)c1ccc2c(C(=Nc3cccc(CN(C)C)c3)c3ccccc3)c(O)[nH]c2c1	5.9 µM (active)	

Structure (SMILES)	Potency	viability (% of DMSO)
CN(C)CCOc1ccc(C(=C(CCCl)c2ccccc2)c2ccccc2)cc1	5.9 µM (active)	
Cc1ccc(NC(=O)c2ccc(CN3CCN(C)CC3)cc2)cc1Nc1nc(-c2cccnc2)cs1	14.8 µM (active)	
CCOC(=O)[C@H](CCc1ccccc1)N[C@@H](C)C(=O)N1CCCC1C(=O)O (stereo not given in full)	inactive	
c1ccc(CNc2nc(N3CCOc4ccccc43)nc3c2CCCC3)cc1	inactive	
C=CC(=O)Nc1cccc(Sc2nc(Nc3ccc(N4CCN(C)CC4)cc3)ncc2Cl)c1	0.743 µM (active)	
CO[C@H]1C=CO[C@@]2(C)Oc3c(C)c(O)c4c(O)c(c(C=NN5CCN(C)CC5)c(O)c4c3C2=O)NC(=O)C(C)=CC=C[C@H](C)[C@H](O)[C@@H](C)[C@@H](O)[C@@H](C)[C@H](OC(C)=O)[C@H]1C	inactive	
Cc1cc(C(C)Nc2ccccc2)c2nc(N3CCOCC3)cc(=O)n2c1 (stereo not given)	2.09 µM (active)	
COc1cc(Cl)cn2c(-c3cccc(NC4CNC4)n3)cnc12	9.35 µM (active)	
OC(c1cc(C(F)(F)F)nc2c(C(F)(F)F)cccc12)C1CCCCN1 (stereo not given)	10.5 µM (active)	
FC(F)(F)c1ccc(C=Cc2nc(COc3ccc(CCCCn4ccnn4)cc3)co2)cc1	0.132 µM (active)	
C=CC[N+]1([C@H]2C[C@H]3[C@@H]4CC[C@H]5C[C@H](O)[C@@H](N6CCOCC6)C[C@]5(C)[C@@H]4CC[C@]3(C)[C@H]2OC(C)=O)CCCC1	inactive	
CN(C)CC[C@H](CSc1ccccc1)Nc1ccc(S(=O)(=O)NC(=O)c2ccc(N3CCN(Cc4ccccc4-c4ccc(Cl)cc4)CC3)cc2)cc1[N+](=O)[O-]	0.209 µM (active)	
CCN(CCO)CCCOc1ccc2c(Nc3cc(CC(=O)Nc4cccc(F)c4)[nH]n3)ncnc2c1	1.05 µM (active)	
O=C(O)Cc1cccc(OCCCN(Cc2cccc(C(F)(F)F)c2Cl)CC(c2ccccc2)c2ccccc2)c1	13.2 µM (active)	
CC(C)C[C@H](NC(=O)c1cc2ccccc2s1)C(=O)N1CCN(C(=O)[C@H](CO)NS(=O)(=O)c2ccc(Cl)cc2Cl)CC1	23.5 µM (active)	
CN(C)c1ccc(-c2nc3ncc(Cl)c(N4CCN(CC(=O)Nc5nccs5)CC4)c3[nH]2)cc1	1.66 µM (active)	
O=C(Nc1cccc(Cl)c1)Nc1ncc(CCNc2ncnc3ccsc23)s1	0.264 µM (active)	
CN[C@@H]1[C@@H](O)[C@@H](O[C@@H]2[C@@H](O)[C@H](O[C@H]3O[C@H](CN)[C@@H](O)[C@H](O)[C@@H]3O)[C@@H](N)C[C@@H]2NC(=O)[C@@H](O)CN)OC[C@]1(C)O	inactive	
CC1=C[C@@H]2[C@@H]([C@@H](O)C[C@@]3(C)[C@H]2C[C@@H](C)[C@]3(O)C(=O)CO)[C@@]2(C)Cc3cnn(-c4ccccc4)c3C=C12	9.35 µM (active)	
CSc1cccc(Nc2ncc3cc(-c4c(Cl)cccc4Cl)c(=O)n(C)c3n2)c1	0.0935 µM (active)	
